Screens: PubChem, The Scripps Research Institute Molecular Screening Center
Hits are enriched below; roughly 4.1% of the tested compounds scored in any of these assays.
ssDAF12 agonist: S. stercoralis DAF-12 activation, primary screen. HEK293 ssDAF-12/GRIP1 lit1-tk-luc reporter, luminescence; % of 3 µM dafachronic acid response. activation, % at 6.8 µM. 370,000 compounds, 1% hits. AID 652126;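 active = activation above the mean over all tested compounds plus 3 SD, cut at about 0.9% in these data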;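 note: 0% = DMSO-only wells and 100% = 3 µM delta7-dafachronic acid wells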
DAX1 inh-1: inhibitors of DAX1 repression of SF-1 activated StAR promoter; HEK293T StAR-luciferase reporter, SF-1/DAX-1 repression relief; inhibition, % at 6.8 µM; 370,000 compounds, 1.1% hits; AID 652010;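 active = inhibition above the mean over all tested compounds plus 3 SD, cut at about 3.6% in these data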;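 note: 0% = DAX-1 cells with DMSO and 100% = cells lacking DAX-1 with DMSO; higher inhibition means more luminescence from relief of DAX-1 repression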
hgDAF12 agonist: agonists of H. glycines DAF-12 nuclear receptor | HEK293 GAL4-hgDAF12 UAS-luciferase reporter, agonist luminescence; normalized to butyrate control | activation, % at 6.8 µM | 370,000 compounds, 1.8% hits | AID 687014;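 active = activation above a cutoff set at the mean of all screened compounds plus 3 SD, cut at about 10% in these data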;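 note: 0% = DMSO wells and 100% = sodium butyrate wells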
DAX1 inh-2: NR0B1 (DAX1) inhibition; 340,000 compounds, 0.99% hits; inhibition, % at 6.75 µM; HEK293 Gal4-DAX1 luciferase reporter, luminescence;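 active = inhibition above the mean over all tested compounds plus 3 SD, cut at about 4.2% in these data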;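 note: 0% = DAX1-transfected cells with DMSO and 100% = empty-vector control cells with DMSO; inhibition shows as a rise in luminescence from relieved DAX1 repression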
hcDAF-12 act: activates DAF-12 receptor from parasite H. contortus; AID 652067; activation, % at 6.8 µM; 370,000 compounds, 1.4% hits; HEK293 hcDAF-12 lit1-tk-luc reporter, luminescence; 0% DMSO, 100% Δ7-dafachronic acid;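 active = activation above the mean of all tested compounds plus 3 SD, cut at about 5.5% in these data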;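 note: 100% = response to 3 µM Δ7-dafachronic acid high control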
DAX1 inh confirm: confirmation of human DAX1 (NR0B1) inhibitors | shares compounds with DAX1 inh-1 | 2,400 compounds, 87% hits | inhibition, % at 6.8 µM | HEK293T StAR-promoter luciferase reporter, SF-1/DAX-1 repression;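 active = inhibition above the average of every tested compound plus 3 SD, cut at about 3.8% in these data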;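 note: 0% = DAX-1 cells with DMSO and 100% = no DAX-1 control cells with DMSO; active compounds raise luminescence by relieving repression of the StAR reporter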
Target sequence (P51843 whole entry, looked up): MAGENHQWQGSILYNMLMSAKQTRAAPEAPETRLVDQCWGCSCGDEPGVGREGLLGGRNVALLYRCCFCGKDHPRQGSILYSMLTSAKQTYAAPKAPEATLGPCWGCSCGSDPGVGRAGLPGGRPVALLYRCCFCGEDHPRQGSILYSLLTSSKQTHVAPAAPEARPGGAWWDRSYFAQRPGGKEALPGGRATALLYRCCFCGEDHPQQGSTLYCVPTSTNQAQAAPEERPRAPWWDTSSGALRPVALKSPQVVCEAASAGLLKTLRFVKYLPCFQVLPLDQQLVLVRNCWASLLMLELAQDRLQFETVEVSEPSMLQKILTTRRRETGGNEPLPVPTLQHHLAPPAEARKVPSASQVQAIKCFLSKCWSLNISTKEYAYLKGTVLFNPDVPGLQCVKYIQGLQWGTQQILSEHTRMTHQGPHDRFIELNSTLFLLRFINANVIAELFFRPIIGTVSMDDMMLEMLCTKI
SF1 mutant ctr: counter-screen for DAX1 inhibitors: nonselective inhibitors with SF-1 AF2 mutant. HEK293 StAR-luciferase, luminescence. shares compounds with DAX1 inh-1. 2,400 compounds, 78% hits. inhibition, % at 6.8 µM;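 active = inhibition above the mean of all tested compounds plus 3 SD, cut at about 3% in these data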;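 note: 0% = DAX-1 transfected cells with DMSO and 100% = cells without DAX-1 with DMSO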
hgDAF12 conf: hgDAF-12 agonism, confirmation assay; shares compounds with hgDAF12 agonist; HEK293 GAL4-hgDAF12 luciferase reporter, agonist mode; percent of butyrate response; activation, % at 6.8 µM; 3,300 compounds, 80% hits; AID 743050;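 active = mean activation over triplicate wells above the hit cutoff derived from the earlier primary screen, cut at about 11% in these data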;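 note: 0% = DMSO low control and 100% = 2 mM sodium butyrate high control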
LXRb DAF12 ctr: counter-screen for DAF-12 agonists: agonists of human LXR-beta | shares compounds with hgDAF12 agonist | HEK293 Gal4-LXR luciferase reporter, 24 h | activation, % at 6.8 µM | 3,300 tested, under 10 active;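 active = mean activation of the triplicate above a set limit carried over from the primary screen, none filed active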
The depositor's hits bear a star; x = not tested or not shown.

SMILES | ssDAF12 agonist | DAX1 inh-1 | hgDAF12 agonist | DAX1 inh-2 | hcDAF-12 act | DAX1 inh confirm | SF1 mutant ctr | hgDAF12 conf | LXRb DAF12 ctr
COc1ccc(CNC(=O)c2ccc(C(C)C)cc2)cc1 | -0.5 | 6.8* | 17.5* | 1.6 | 3.6 | 7.6* | 5.7* | 15.4* | 0.6
COc1cccc2cc(-c3csc(NC(=O)CCC(=O)NCCCN4CCC(C)CC4)n3)c(=O)oc12 | 1.6* | 4.5* | 15.5* | -2.6 | 6.2* | 16.4* | 3.8* | 14.0* | 0.8
CC(C)Cn1c(-c2cccs2)nc2ccccc21 | -0.6 | -0.5 | 1.9 | -1.9 | -0.5 | x | x | x | x
COC(=O)c1cccc(Cn2ccc3ccc(-c4ccc5ccn(C(=O)c6ccccc6)c5c4)cc32)c1 | -0.9 | -0.6 | -2.6 | x | -1.8 | x | x | x | x
O=C(CS(=O)(=O)Cc1ccccc1)N1CCc2ccccc21 | -0.1 | 1.6 | 5.4 | -0.1 | 2.8 | x | x | x | x
CCOC(=O)C(C(=O)Nc1nc2ccccc2s1)C1CCCCC1 (centres undefined) | -0.2 | -0.2 | 3.3 | 3.4 | 2.3 | x | x | x | x
O=C(CC(=O)c1ccccn1)c1ccccc1 | 0.5 | 6.0* | 14.4* | 3.6 | 3.9 | 8.6* | 5.2* | 15.7* | 0.8
COc1ccc(C(=O)NN/C(=N/S(=O)(=O)c2ccc(C)cc2)c2ccccc2)cc1 | 0.9* | 4.6* | 13.9* | 2.8 | 3.5 | 9.2* | 4.4* | 18.7* | 1.0
COc1ccc(C(C)c2cc3c(cc2OCC(=O)O)OCO3)cc1 (centres undefined) | -1.2 | 0.4 | -2.1 | x | -0.2 | x | x | x | x
O=C(Nc1nc2ccccc2[nH]1)NC1CCCCC1 | 0.6 | 16.4* | 15.8* | -0.2 | 5.8* | 17.6* | 9.7* | 21.1* | 1.1
CCc1ccc(-c2cc(N)n(-c3ccccc3)n2)cc1 | 0.6 | 7.3* | 17.2* | 5.5* | 5.1 | 12.1* | 7.2* | 18.3* | 0.9
COc1ccc(CC(=O)NCC2CCN(C(=O)C(=O)c3cc4ccccc4o3)CC2)cc1 | -0.8 | 0.5 | -2.2 | x | -1.5 | x | x | x | x
COc1ccc(-c2ccc3ccccc3n2)cc1OC | -0.1 | 5.3* | 16.6* | 1.1 | 1.1 | 7.4* | 3.4* | 12.0* | 0.6
Cc1ccc(OCCOc2c(Cl)cc(Cl)cc2Cl)c([N+](=O)[O-])n1 | -1.2 | x | 7.5 | x | 1.8 | x | x | x | x
Cn1c(CCc2ccc(N)cc2)nc2ccccc21 | -0.9 | 6.1* | 15.2* | 3.0 | 2.0 | 9.5* | 5.0* | 14.5* | 0.5
COc1ccc(-c2cn3cccc(C)c3n2)cc1Br | -0.4 | 2.5 | 8.0 | 2.8 | 2.7 | x | x | x | x
CCOc1ccc2oc(C(=O)Nc3nccs3)c(C)c2c1 | -0.3 | 7.2* | 13.8* | 2.3 | 5.9* | 15.3* | 7.5* | 21.4* | 1.1
CCc1ccccc1NC(=O)C1CCC(=O)N(c2ccc(OC)cc2)C1c1ccc(OC)cc1 (centres undefined) | -0.6 | 1.6 | 0.4 | x | 0.5 | x | x | x | x
C#CCC(NC(=O)c1ccc(C(F)(F)F)cc1)C(=O)NCCC (centres undefined) | -1.3 | 0.7 | 1.8 | 1.8 | 1.1 | x | x | x | x
CC(=NNC(=O)c1cccs1)c1ccc2c(c1)OCCO2 | 0.9 | 7.2* | 16.9* | 3.7 | 5.1 | 7.8* | 2.9* | 12.7* | 0.8
Cc1cc(CNC(=O)c2cc(COc3ccc(F)c(F)c3)on2)nn1C | 0.0 | 6.4* | 15.0* | 2.3 | 5.7* | 7.4* | 3.8* | 14.2* | 0.5
O=[N+]([O-])c1cnc2ccccc2c1Sc1ccccc1 | -0.8 | x | 0.6 | x | 2.7 | x | x | x | x
CCC[C@H]1[C@@H](OC(=O)NCCc2ccccc2)CC[C@@]23CCCN2C(=O)CCC[C@@H]13 | -1.7 | x | -3.9 | x | 0.0 | x | x | x | x
